Our source for the outcome and AC50 values is PubChem BioAssay (EPA / NIEHS).

As a reminder, the AC50 is the concentration at which the activity in the assay is half-maximal.

Several values for one entry are separate records, joined by “and”; a condition that tells them apart may be missing. Equal values may be shown once. Results filed as inconclusive are left out. Some structures have more than one record in an assay (separate samples or runs), and their calls can disagree. Activity calls are given as the source filed them. Rule for the calls: active = hit-call score of the fitted dose curve at least 0.9, where 1 is the maximum; inconclusive = response in the unintended direction; inactive = score below 0.9.

The assay is described as follows: TOX21_p53_BLA_p4_viability: Viability Assessment in the Tox21 HCT-116 p53 Agonism Beta-lactamase Assay, Phase 4 (AID 2283597).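 Note: hits lower the luminescence signal meaning cytotoxicity.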 The text has this:
TOX21_p53_BLA_p4 is a cell-based, single-readout assay that uses HCT116, a human intestinal cell line, […] in a 1536-well plate.TOX21_p53_BLA_p4_viability is an assay readout measuring cellular ATP content and detected with CellTiter-Glo Luciferase-coupled ATP quantitation.TOX21_p53_BLA_p4_viability used a type of viability reporter where loss-of-signal activity can be used to understand changes in the cell viability. Furthermore, this assay endpoint can be referred to as a secondary readout, because this assay has produced multiple assay endpoints where this one serves a viability function. To generalize the intended target to other relatable targets, this assay endpoint is annotated to the cell cycle intended target family, where the subfamily is cytotoxicity.
Thawing Method: Place 14 mL of pre-warmed thaw medium into a 15 mL of conical tub. Remove the vial of cells to be thawed from liquid nitrogen and thaw rapidly by placing at 37C in a water bath with gentle agitation for 1-2 minutes. Decontaminate the vial by wiping with 70% ethanol before opening in a biological safety cabinet. Transfer the vial contents drop-wise into 14 mL of thaw medium in a sterile 15-mL conical tub. Centrifuge cells at 900 rpm for 4 minutes and resuspend in thaw medium. Transfer contents to the T75 tissue culture flask containing Thaw Medium and place flask in a humidified 37C/5% CO2 incubator. Switch to growth medium at first passage.Propagation Method: Aspirate medium, rinse once in DPBS, add 0.25% Trypsin/EDTA and swirl to coat the cell evenly. Add an equal volume of Growth Medium to inactivate Trypsin after 2-3 minutes incubation at 37C. Centrifuge cells at 900 rpm for 4 minutes and resuspend in growth medium. Cell should be passage or fed at least twice a week.Assay Protocol: Harvest cells from culture in growth medium and resuspend in assay medium. 2.2 Dispense 4000 cells/5 uL/well into 1536-well black/clear bottom plates using a Multidrop dispenser. After the cells were incubated at 37C for 5 hours, 23 nL of compounds dissolved in DMSO were transferred to the assay plate by a PinTool resulting in a 217-fold dilution. Incubate the plates for 16 hours at 37C, 5% CO2. Add 1 uL of 6X LiveBLAzer FRET B/G (CCF4-AM) Substrate Mixture to each well using a BioRAPTR dispenser and incubate the plates at room temperature for 2 hours. Measure fluorescence intensity at 460 and 530 nm emission and 405 nm excitation by an Envision detector. Data is expressed as the ratio of 460nm/530nm emissions. Add 4 uL of Cell-titer Glo to each well using BioRAPTR and incubate the plates at room temperature for […]. For cell viability readout that measures cytotoxicity, 4 ul/well of CellTiter-Glo reagent was added into the assay plates using a Flying Reagent Dispenser. After 30 min incubation at room temperature, the luminescence intensity in the plates was measured using a ViewLux plate reader.
For `CC(=O)OC/C=C(C)/C=C/C=C(C)/C=C/C1=C(C)CCCC1(C)C`, the result was inactive.

Turning to `CC(C)C(=O)OCC=Cc1ccccc1`, the call was inactive.

`CN1CCc2cccc3c2[C@H]1Cc1ccc(O)c(O)c1-3`: the call was inactive; the concentration at half-maximal activity (AC50) was 35.5 µM (active) and 44.9 µM (active).

Turning to `O=S1(=O)CC=CC1`, the compound was called inactive.

On to `CC(C)=CCCC(C)=CC(=O)O`, for which the result was inactive.

In the case of `CCCCCCCCCCCCCC(=O)OCC`, the result was inactive.

For `[Cu+]`, the outcome was inactive.

`CCCCCC(=O)O[C@]1(C(C)=O)CC[C@H]2[C@@H]3CCC4=CC(=O)CC[C@]4(C)[C@H]3CC[C@@]21C`: the compound was classed as inactive.

With `Nc1cc([N+](=O)[O-])ccc1C(=O)O`, the call was inactive.

For `C#C[C@]1(O)CC[C@H]2[C@@H]3CCc4cc(O)ccc4[C@H]3CC[C@@]21C`, the compound was classed as inactive.

Consider `C[C@H](CCC(=O)O)[C@H]1CC[C@H]2[C@@H]3CC[C@@H]4C[C@H](O)CC[C@]4(C)[C@H]3CC[C@]12C`, for which the result was inactive and the AC50 is 13.5 µM (active).

`CCOC(=O)COC(=O)c1ccccc1C(=O)OCC`: the outcome was inactive.

As for `OC[C@@H](O)[C@H](O)[C@@H](O)[C@@H](O)CO`, the result was inactive.

Consider `CC1=CC[C@@H]2C[C@H]1C2(C)C`, for which the call was inactive.

With `CC/C=C\C#N`, the outcome was inactive.

As for `CCO[Si](CC)(OCC)OCC`, the compound was classed as inactive.

For the compound `CNC(=C[N+](=O)[O-])NCCSCc1ccc(CN(C)C)o1`, the call was inactive.

`CCCCCCC(C)O` (stereo not given): the call was inactive.

On to `CCCCOCCOC(=O)c1ccccc1C(=O)OCCOCCCC`, for which the call was inactive.

`O=S(=O)(O)c1cc(S(=O)(=O)O)c2c(N=Nc3ccccc3)c(O)ccc2c1`: the compound was classed as inactive.

As to `C=C1CC/C=C(\C)CC[C@@H]2[C@@H]1CC2(C)C`, the result was inactive.

With `CCCCCCCCOC(C)=O`, the outcome was inactive.

`CC1=CCC(C(C)(C)O)CC1` (stereo not given): the compound was classed as inactive.

For the compound `c1ccc(OCCOc2ccccc2)cc1`, the outcome was inactive.

For the compound `CN(C)C`, the compound was called inactive.

Take `CCCCCCCC(=O)N(C)C`: the compound was called inactive.

As to `CCCCCc1cccc(=O)o1`, the outcome was inactive.

Turning to `S=c1[nH][nH]c(=S)s1`, the compound was classed as inactive.

Regarding `NC(=O)c1cccnc1`, the call was inactive.

In the case of `COC(=O)c1cccc(C(=O)OC)c1`, the compound was classed as inactive.

For `[O-]/[N+](=N\O)c1ccccc1`, the call was inactive.

Consider `CCCCCCCOC(C)=O`, for which the compound was called inactive.

With `C=C(C)C(=O)OCCC[Si](OC)(OC)OC`, the outcome was inactive.

`CC(O)CNCC(C)O` (stereo not given): the call was inactive.

With `CC1(C)CC(N)CC(C)(CN)C1` (stereo not given), the call was inactive.

As for `C=CC(C)CCCC(C)(C)O` (stereo not given), the compound was called inactive.

Regarding `O=[N+]([O-])c1cc(N(CCO)CCO)ccc1NCCO`, the call was inactive.

Take `NCCCOCCOCCOCCCN`: the compound was classed as inactive.
